According to the supplement of paper PMC10849652:
Targets with a hit are over-represented here; the source holds about 7,900 in all. About 0.6% of all pairs of compound and target were hits.

Experiments:
Experiment in all cases: log2 fold change, soluble protein after heating vs DMSO (PISA); higher = thermal stabilisation; K562 cells, 10 uM, 30 min; active = over 0.2 and 3.5 SD of the protein, either way, in both replicates (recomputed)
[1] = compound: NC(=O)Nc1cc(-c2cccc(F)c2)sc1C(=O)N[C@H]1CCCNC1
Method in brief: (§1)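 Values are thermal stability changes relative to control samples and are taken from duplicates. They are stated as log2 fold changes. Before quantification by TMTpro 16plex LC-MS/MS with equalised channel sums, K562 cells at 2×10^6 cells/mL were treated with 10 μM compound for 30 min, heated in aliquots for 3 min across 48°C-58°C, pooled, extracted in PBS with 0.5% NP-40 at 4°C, and centrifuged at 21,000xg for 90 min to give the soluble supernatant.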

[2] = compound: NC(=O)c1cnc(N[C@@H]2CCCC[C@@H]2N)nc1Nc1cccc(-n2nccn2)c1
Method in brief: as §1

[3] = compound: NC1(c2ccc(-c3nc4ccn5c(=O)[nH]nc5c4cc3-c3ccccc3)cc2)CCC1
Method in brief: as §1

[4] = compound: NCC(=O)Nc1ccc(-n2nc(C(F)(F)F)cc2-c2ccc3c(ccc4ccccc43)c2)cc1
Method in brief: as §1

entinostat = compound: Nc1ccccc1NC(=O)c1ccc(CNC(=O)OCc2cccnc2)cc1 [entinostat]
Method in brief: as §1

vorinostat = compound: O=C(CCCCCCC(=O)Nc1ccccc1)NO [vorinostat]
Method in brief: as §1

citarinostat = compound: O=C(CCCCCCNC(=O)c1cnc(N(c2ccccc2)c2ccccc2Cl)nc1)NO [citarinostat]
Method in brief: as §1

silmitasertib = compound: O=C(O)c1ccc2c(c1)nc(Nc1cccc(Cl)c1)c1ccncc12 [silmitasertib]
Method in brief: as §1

[5] = compound: O=C1NC(=O)C(c2cnc3ccccn23)=C1c1cn2c3c(cc(F)cc13)CN(C(=O)N1CCCCC1)CC2
Method in brief: as §1

[6] = compound: c1cc(OCCN2CCCCC2)cc(-c2n[nH]c3ccc(-c4nnc[nH]4)cc23)c1
Method in brief: as §1

Measured: log2 fold change

KNTC1 (UniProt P50748)
inactive: [1] -0.037 | [2] -0.1 | [3] -0.193 | [4] -0.046 | entinostat 0.049 | vorinostat 0.029 | citarinostat 0.037 | silmitasertib 0.077 | [5] 0.013 | [6] -0.004

LBR (UniProt Q14739)
inactive: [1] 0.025 | [2] -0.008 | [3] 0.004 | [4] -0.003 | entinostat 0.023 | vorinostat 0.021 | citarinostat -0.021 | silmitasertib -0.085 | [5] 0.012 | [6] 0.082

LUC7L (UniProt Q9NQ29)
Chain of UniProt Q9NQ29 (Q9NQ29 whole entry, looked up): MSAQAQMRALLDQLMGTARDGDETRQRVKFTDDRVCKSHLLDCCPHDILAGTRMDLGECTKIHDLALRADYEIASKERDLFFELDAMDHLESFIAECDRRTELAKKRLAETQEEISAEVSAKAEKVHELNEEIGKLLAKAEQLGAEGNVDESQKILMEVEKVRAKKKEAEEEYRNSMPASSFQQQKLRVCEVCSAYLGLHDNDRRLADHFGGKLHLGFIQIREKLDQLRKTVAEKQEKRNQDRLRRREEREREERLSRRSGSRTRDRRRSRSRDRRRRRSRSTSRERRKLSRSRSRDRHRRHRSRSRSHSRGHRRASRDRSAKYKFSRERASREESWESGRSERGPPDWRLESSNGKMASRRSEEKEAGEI
inactive: [1] -0.061 | [2] 0.011 | [3] 0.17 | [4] -0.043 | entinostat -0.01 | vorinostat -0.058 | citarinostat -0.052 | silmitasertib -0.006 | [5] 0.133 | [6] -0.095

LARP4 isoform 4 (UniProt Q71RC2)
Chain of UniProt Q71RC2 (Q71RC2 whole entry, looked up): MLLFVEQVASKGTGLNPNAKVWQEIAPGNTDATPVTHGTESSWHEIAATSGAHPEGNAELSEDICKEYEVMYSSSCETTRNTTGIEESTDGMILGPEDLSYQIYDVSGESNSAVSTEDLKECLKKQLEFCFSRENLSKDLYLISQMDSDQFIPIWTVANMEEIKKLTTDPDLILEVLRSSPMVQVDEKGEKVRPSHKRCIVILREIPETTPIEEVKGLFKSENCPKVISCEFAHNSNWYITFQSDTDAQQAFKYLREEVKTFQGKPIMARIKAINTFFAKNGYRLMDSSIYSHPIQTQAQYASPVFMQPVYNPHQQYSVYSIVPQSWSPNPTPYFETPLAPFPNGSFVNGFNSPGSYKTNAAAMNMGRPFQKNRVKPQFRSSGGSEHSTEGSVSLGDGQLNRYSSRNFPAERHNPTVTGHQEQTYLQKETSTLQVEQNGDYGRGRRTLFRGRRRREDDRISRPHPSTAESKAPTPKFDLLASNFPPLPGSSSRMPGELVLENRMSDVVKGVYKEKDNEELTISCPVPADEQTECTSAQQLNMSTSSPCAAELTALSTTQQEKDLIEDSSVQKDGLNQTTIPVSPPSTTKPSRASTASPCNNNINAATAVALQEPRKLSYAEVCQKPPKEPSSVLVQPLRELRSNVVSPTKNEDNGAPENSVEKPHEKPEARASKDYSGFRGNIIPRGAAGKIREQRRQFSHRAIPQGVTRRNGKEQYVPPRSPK
inactive: [1] -0.034 | [2] -0.094 | [3] 0.084 | [4] 0.048 | entinostat 0.037 | vorinostat 0.133 | citarinostat -0.004 | silmitasertib 0.043 | [5] 0.009 | [6] -0.116

METTL18 (UniProt O95568)
inactive: [1] -0.028 | [2] 0.008 | [3] -0.034 | [4] 0.023 | entinostat -0.02 | vorinostat 0.041 | citarinostat -0.046 | silmitasertib 0.03 | [5] 0 | [6] -0.016

MFGE8 (UniProt Q08431)
Chain of UniProt Q08431 (Q08431 whole entry, looked up): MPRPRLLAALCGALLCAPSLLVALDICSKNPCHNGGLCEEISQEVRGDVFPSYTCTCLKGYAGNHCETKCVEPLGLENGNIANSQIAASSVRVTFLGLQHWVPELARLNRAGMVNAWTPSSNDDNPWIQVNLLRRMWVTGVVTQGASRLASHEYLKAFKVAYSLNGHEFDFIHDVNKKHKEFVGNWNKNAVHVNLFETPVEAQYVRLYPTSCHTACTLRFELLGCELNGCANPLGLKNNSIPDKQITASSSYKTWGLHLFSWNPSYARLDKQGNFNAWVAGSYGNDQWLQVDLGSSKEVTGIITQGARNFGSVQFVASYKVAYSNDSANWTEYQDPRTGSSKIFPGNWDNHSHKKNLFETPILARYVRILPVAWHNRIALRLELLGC
inactive: [1] -0.163 | [2] -0.058 | [3] 0.049 | [4] 0.125 | entinostat -0.082 | vorinostat 0.03 | citarinostat -0.036 | silmitasertib 0.117 | [5] 0.007 | [6] -0.029

KLC2 (UniProt Q9H0B6)
Chain of UniProt Q9H0B6 (Q9H0B6 whole entry, looked up): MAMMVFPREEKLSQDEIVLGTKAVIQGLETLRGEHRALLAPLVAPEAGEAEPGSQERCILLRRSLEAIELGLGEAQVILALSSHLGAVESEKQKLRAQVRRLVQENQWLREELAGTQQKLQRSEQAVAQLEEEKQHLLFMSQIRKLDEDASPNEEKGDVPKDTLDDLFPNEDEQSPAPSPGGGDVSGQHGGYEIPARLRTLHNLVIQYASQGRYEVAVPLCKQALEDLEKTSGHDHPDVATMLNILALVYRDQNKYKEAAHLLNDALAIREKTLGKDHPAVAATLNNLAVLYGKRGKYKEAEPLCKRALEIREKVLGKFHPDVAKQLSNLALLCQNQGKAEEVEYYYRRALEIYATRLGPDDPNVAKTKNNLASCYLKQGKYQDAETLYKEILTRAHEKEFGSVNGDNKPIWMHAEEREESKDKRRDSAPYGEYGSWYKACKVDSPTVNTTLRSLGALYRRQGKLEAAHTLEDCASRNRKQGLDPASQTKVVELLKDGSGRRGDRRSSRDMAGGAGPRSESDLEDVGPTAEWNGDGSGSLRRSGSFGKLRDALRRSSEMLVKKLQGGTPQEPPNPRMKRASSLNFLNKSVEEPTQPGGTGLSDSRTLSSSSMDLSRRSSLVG
inactive: [1] -0.149 | [2] -0.084 | [3] -0.134 | [4] -0.044 | entinostat 0.031 | vorinostat 0.044 | citarinostat 0.061 | silmitasertib 0.063 | [5] 0.007 | [6] -0.082

LARP7 isoform 3 (UniProt Q4G0J3)
Chain of UniProt Q4G0J3 (Q4G0J3 whole entry, looked up): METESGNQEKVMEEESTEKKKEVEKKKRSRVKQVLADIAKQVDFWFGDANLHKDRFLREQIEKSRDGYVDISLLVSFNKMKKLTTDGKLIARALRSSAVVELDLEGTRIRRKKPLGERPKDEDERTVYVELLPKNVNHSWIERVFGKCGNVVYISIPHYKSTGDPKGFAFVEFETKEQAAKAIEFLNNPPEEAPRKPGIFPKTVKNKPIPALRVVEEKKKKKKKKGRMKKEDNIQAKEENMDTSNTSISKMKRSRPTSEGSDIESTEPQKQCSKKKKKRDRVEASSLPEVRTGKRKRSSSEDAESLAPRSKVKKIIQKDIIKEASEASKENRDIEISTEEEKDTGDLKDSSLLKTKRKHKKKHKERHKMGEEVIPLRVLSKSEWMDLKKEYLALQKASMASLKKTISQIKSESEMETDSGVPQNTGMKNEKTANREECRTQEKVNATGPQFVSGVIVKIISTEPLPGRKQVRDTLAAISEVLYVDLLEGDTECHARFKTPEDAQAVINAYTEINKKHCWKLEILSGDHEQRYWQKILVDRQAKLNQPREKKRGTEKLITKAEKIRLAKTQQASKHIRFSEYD
inactive: [1] -0.011 | [2] -0.116 | [3] -0.129 | [4] -0.019 | entinostat -0.007 | vorinostat 0.082 | citarinostat 0.043 | silmitasertib 0.03 | [5] -0.034 | [6] -0.065

KDM3B (UniProt Q7LBC6)
inactive: [1] -0.051 | [2] -0.033 | [3] -0.114 | [4] -0.088 | entinostat 0.027 | vorinostat 0.069 | citarinostat 0.098 | silmitasertib 0.056 | [5] -0.064 | [6] -0.023

KIF21A isoform 4 (UniProt Q7Z4S6)
inactive: [1] -0.068 | [2] 0.055 | [3] -0.049 | [4] -0.093 | entinostat 0.01 | vorinostat 0.012 | citarinostat 0.002 | silmitasertib 0.033 | [5] 0.213 | [6] -0.087

MED16 (UniProt Q9Y2X0)
inactive: [1] 0.108 | [2] 0.021 | [3] -0.005 | [4] -0.044 | entinostat -0.047 | vorinostat 0.107 | citarinostat -0.094 | silmitasertib 0.026 | [5] 0.06 | [6] -0.117

MDC1 (UniProt Q14676)
inactive: [1] 0.115 | [2] -0.075 | [3] -0.054 | [4] 0.153 | entinostat 0.001 | vorinostat -0.164 | citarinostat 0.062 | silmitasertib -0.116 | [5] -0.026 | [6] -0.086

MFN1 (UniProt Q8IWA4)
inactive: [1] -0.072 | [2] -0.171 | [3] -0.01 | [4] -0.224 | entinostat 0.034 | vorinostat 0.021 | citarinostat 0.034 | silmitasertib 0.102 | [5] -0.009 | [6] 0.02

MDN1 (UniProt Q9NU22)
inactive: [1] -0.002 | [2] -0.087 | [3] -0.138 | [4] -0.058 | entinostat 0.112 | vorinostat 0.098 | citarinostat 0.075 | silmitasertib -0.037 | [5] -0.032 | [6] 0.082

MED1 (UniProt Q15648)
inactive: [1] 0.027 | [2] -0.064 | [3] 0.002 | [4] -0.113 | entinostat -0.018 | vorinostat 0.05 | citarinostat -0.001 | silmitasertib -0.002 | [5] 0.063 | [6] -0.124

MARCKS (UniProt P29966)
inactive: [1] -0.018 | [2] 0.108 | [3] 0.038 | [4] 0.07 | entinostat -0.074 | vorinostat -0.159 | citarinostat 0.062 | silmitasertib -0.021 | [5] 0.031 | [6] -0.08

MAGOHB (UniProt Q96A72)
Chain of UniProt Q96A72 (Q96A72 whole entry, looked up): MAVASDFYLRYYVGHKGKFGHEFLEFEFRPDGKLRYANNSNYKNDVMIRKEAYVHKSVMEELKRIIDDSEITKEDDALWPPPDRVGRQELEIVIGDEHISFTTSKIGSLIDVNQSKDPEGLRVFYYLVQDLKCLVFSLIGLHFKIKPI
inactive: [1] -0.081 | [2] 0.177 | [3] -0.039 | [4] -0.132 | entinostat 0.016 | vorinostat -0.023 | citarinostat 0.043 | silmitasertib -0.006 | [5] 0.002 | [6] -0.089

LTO1 (UniProt Q8WV07)
Chain of UniProt Q8WV07 (Q8WV07 whole entry, looked up): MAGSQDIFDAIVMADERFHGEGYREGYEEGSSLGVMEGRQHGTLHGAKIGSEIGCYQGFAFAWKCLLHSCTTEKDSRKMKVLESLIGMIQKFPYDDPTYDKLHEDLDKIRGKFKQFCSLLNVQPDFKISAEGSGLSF
inactive: [1] -0.077 | [2] 0.009 | [3] -0.011 | [4] 0.094 | entinostat -0.097 | vorinostat 0.005 | citarinostat 0.044 | silmitasertib 0.158 | [5] -0.015 | [6] -0.126

LONP2 (UniProt Q86WA8)
Chain of UniProt Q86WA8 (Q86WA8 whole entry, looked up): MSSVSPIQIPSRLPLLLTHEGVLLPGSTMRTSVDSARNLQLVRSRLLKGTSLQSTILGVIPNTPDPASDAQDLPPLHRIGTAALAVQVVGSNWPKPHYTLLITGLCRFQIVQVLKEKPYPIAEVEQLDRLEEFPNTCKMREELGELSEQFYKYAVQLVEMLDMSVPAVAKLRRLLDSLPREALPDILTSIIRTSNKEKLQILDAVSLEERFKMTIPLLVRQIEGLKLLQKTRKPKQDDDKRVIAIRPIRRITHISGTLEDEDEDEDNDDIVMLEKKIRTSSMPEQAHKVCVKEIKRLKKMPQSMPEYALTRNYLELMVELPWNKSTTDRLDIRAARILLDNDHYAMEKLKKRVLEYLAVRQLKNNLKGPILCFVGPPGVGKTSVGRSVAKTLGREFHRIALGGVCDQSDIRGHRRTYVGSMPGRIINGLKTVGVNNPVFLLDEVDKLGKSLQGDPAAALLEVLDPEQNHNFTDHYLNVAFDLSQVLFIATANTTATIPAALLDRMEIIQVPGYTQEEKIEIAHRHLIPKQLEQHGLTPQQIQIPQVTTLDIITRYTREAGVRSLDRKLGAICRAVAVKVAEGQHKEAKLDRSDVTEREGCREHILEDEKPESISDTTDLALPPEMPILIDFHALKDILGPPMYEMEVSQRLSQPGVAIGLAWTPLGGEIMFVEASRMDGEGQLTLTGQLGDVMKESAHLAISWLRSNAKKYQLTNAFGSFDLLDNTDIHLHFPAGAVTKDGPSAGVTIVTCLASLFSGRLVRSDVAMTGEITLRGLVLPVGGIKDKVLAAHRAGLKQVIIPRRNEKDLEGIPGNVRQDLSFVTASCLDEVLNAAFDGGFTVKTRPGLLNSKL
inactive: [1] 0.094 | [2] 0.024 | [3] -0.279 | [4] 0.041 | entinostat -0.05 | vorinostat -0.006 | citarinostat -0.069 | silmitasertib 0.105 | [5] -0.007 | [6] -0.219

LUC7L2 (UniProt Q9Y383)
inactive: [1] -0.221 | [2] -0.025 | [3] 0.09 | [4] -0.133 | entinostat 0.025 | vorinostat 0.029 | citarinostat 0.074 | silmitasertib -0.233 | [5] 0.002 | [6] -0.095

KPNA4 (UniProt O00629)
Chain of UniProt O00629 (O00629 whole entry, looked up): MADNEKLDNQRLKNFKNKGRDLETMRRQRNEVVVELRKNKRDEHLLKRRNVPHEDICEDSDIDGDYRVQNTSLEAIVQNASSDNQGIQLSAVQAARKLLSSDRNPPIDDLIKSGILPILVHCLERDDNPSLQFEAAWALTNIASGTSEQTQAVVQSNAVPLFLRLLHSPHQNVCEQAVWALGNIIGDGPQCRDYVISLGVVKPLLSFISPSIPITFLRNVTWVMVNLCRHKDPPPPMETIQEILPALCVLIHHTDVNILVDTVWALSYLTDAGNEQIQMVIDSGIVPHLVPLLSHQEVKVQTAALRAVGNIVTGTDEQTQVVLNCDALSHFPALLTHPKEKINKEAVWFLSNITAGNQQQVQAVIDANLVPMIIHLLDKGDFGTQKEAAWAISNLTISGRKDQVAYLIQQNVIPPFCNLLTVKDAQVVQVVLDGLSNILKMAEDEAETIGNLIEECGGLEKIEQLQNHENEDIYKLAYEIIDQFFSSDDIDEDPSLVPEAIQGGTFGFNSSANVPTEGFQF
inactive: [1] -0.06 | [2] -0.054 | [3] -0.072 | [4] -0.053 | entinostat -0.01 | vorinostat 0.019 | citarinostat 0.051 | silmitasertib 0.065 | [5] -0.017 | [6] -0.111

MFSD5 isoform 2 (UniProt Q6N075)
inactive: [1] -0.037 | [2] 0.035 | [3] -0.137 | [4] -0.089 | entinostat -0.099 | vorinostat -0.093 | citarinostat -0.009 | silmitasertib -0.033 | [5] -0.193 | [6] -0.049

MAP2K2 (UniProt P36507)
Chain of UniProt P36507 (P36507 whole entry, looked up): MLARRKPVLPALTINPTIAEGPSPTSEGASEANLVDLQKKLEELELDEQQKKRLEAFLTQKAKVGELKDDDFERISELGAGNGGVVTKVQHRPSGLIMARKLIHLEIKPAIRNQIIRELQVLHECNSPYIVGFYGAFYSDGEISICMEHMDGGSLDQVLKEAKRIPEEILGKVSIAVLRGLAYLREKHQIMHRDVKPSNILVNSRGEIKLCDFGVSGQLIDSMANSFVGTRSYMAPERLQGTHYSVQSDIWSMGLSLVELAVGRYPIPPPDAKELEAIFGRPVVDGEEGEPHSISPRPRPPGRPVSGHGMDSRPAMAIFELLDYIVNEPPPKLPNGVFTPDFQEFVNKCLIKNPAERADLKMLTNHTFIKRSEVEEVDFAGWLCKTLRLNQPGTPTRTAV
inactive: [1] 0 | [2] -0.042 | [3] -0.023 | [4] -0.003 | entinostat 0.061 | vorinostat 0.039 | citarinostat -0.051 | silmitasertib -0.098 | [5] -0.055 | [6] -0.018

LRPPRC (UniProt P42704)
inactive: [1] -0.249 | [2] -0.291 | [3] -0.676 | [4] -0.272 | entinostat 0.479 | vorinostat 0.289 | citarinostat 0.203 | silmitasertib 0.033 | [5] -0.383 | [6] -0.128

MAD2L1 (UniProt Q13257)
Chain of UniProt Q13257 (Q13257 whole entry, looked up): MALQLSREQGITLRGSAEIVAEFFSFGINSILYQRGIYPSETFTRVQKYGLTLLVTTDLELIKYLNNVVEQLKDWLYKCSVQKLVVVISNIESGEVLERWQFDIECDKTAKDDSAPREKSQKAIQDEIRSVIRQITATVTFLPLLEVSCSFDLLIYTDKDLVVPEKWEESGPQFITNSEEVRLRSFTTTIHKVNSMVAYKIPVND
inactive: [1] -0.013 | [2] -0.09 | [3] -0.193 | [4] -0.124 | entinostat 0.036 | vorinostat 0.021 | citarinostat 0.014 | silmitasertib 0.072 | [5] -0.032 | [6] 0.006

KIFBP (UniProt Q96EK5)
inactive: [1] 0.002 | [2] -0.166 | [3] -0.117 | [4] -0.091 | entinostat 0.059 | vorinostat 0.088 | citarinostat 0.043 | silmitasertib -0.02 | [5] 0.024 | [6] -0.056

LEO1 (UniProt Q8WVC0)
inactive: [1] 0.003 | [2] -0.06 | [3] -0.028 | [4] -0.11 | entinostat 0.005 | vorinostat 0.088 | citarinostat 0.009 | silmitasertib 0.068 | [5] -0.153 | [6] -0.055

LEMD3 (UniProt Q9Y2U8)
inactive: [1] -0.206 | [2] -0.029 | [3] -0.142 | [4] -0.116 | entinostat -0.017 | vorinostat 0.035 | citarinostat 0.053 | silmitasertib -0.068 | [5] -0.077 | [6] 0.057

KIF2C (UniProt Q99661)
inactive: [1] -0.024 | [2] 0 | [3] -0.053 | [4] -0.068 | entinostat 0.095 | vorinostat 0.122 | citarinostat 0.156 | silmitasertib -0.009 | [5] -0.005 | [6] -0.001

MAP2K1 (UniProt Q02750)
inactive: [1] -0.028 | [2] -0.062 | [3] -0.011 | [4] -0.027 | entinostat -0.004 | vorinostat 0.035 | citarinostat 0.022 | silmitasertib -0.064 | [5] -0.061 | [6] -0.035
